# The other results are listed elsewhere or left out. A call without a number means that no potency is given here. Inconclusive results are not listed. The source made the active and inactive calls. The call rests on the fitted dose curve; in most records, active means well fitted inhibition curve with a large enough effect in the main read-out, with a control signal flat; inconclusive means small, poorly fitted or top-dose-only effect, or a change in a side signal; inactive means no such curve, though single readings can be large or run the other way.
# Target: Caspase-7 (Homo sapiens) (UniProt P55210)
# Sequence (P55210 24-198 limits assumed): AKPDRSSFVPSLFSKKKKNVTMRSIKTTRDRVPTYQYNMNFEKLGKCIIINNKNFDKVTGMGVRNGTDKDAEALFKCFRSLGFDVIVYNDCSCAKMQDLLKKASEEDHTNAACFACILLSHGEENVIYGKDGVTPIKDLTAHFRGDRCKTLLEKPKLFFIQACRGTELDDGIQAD
# Sequence (P55210 207-303 limits assumed): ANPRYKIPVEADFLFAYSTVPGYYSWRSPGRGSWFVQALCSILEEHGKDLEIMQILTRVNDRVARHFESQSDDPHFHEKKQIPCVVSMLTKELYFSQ
# Assay: Concentration-Response Counterscreen for Redox Active Inhibitors of Caspase-7: Cysteine
# Details: caspase-7 enzyme with cysteine, fluorogenic substrate; series mostly up to 57.5 µM
# Source text: NIH Molecular Libraries Screening Centers Network [MLSCN]
# NIH Chemical Genomics Center [NCGC]
# PI Name: Dr. James Wells,
# Dr. Enrique Perez-Paya, Dr.Janice Williams, Dr. Dennis Wolan, a person
# The caspases (Cysteine Aspartyl Protease) comprise a related family of 14 dimeric proteases that are critical mediators of apoptosis (programmed cell death) and inflammation. The caspases represent an important class of drug targets for stroke, ischemia, cancer and inflammatory diseases. […] One goal of this project was to identify compounds that act as allosteric inhibitors via stabilizing the procaspase form of the enzyme. […]
# The biochemical assay was configured using purified caspase 7 at a high enzyme concentration to promote formation of the homodimers and thus facilitate the identification of allosteric inhibitors. […] After initiation of the assay with substrate the plates were rapidly read using an automated robotic system (Kalypsys, Inc.) to maintain consistent timing. […] Product formation was also measured after 1 hour. […]
# Caspase 7 was prepared in buffer (50 mM HEPES pH 7.5, 50 mM KCl, 200 mM NaCl, 10 mM Cys (Aldrich cat# 861677), 0.1% CHAPS) at a concentration of 66.6 nM and 3 uL was dispensed to all wells using black solid Kalypsys 1536-well plates. […] The plates were then exposed using 405 nm excitation/520 nm emission filters for 4 sec and read at 20 sec intervals for 3 min. […]
row,SMILES,Potency
1,CCN1C(=O)/C(=C2/Sc3ccccc3N2CCCS(=O)(=O)O)SC1=S,inactive
2,N#CC1=C(N)Oc2cc(O)ccc2C1C1CCCCC1 (configuration not stated),25.1 µM (active)
